Among all 2,500 compounds or so, about 2,100 (84%) were called active. The set was probably picked from earlier hits. The list is a sample of the results. Potency and affinity values are given separately. Values without a mark were called inactive.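 The calls were made as follows: active = toxic compounds, whose cell viability fell below 70% of untreated control cells; inactive = the rest.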
Test: viability of uninfected HEp-2 cells – cell-based, HTS, cytotoxicity control for RSV inhibitor project, dose response (AID 2410);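 also: cells exposed to compound for six days before readout; 100% = median signal of untreated cell control wells on each plate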
Conditions: HEp-2 viability, luminescence, cytotoxicity counter-screen; series mostly up to 50 µM; viability: at the top concentration

SMILES	viability
CCC(CC)NC(=O)COC(=O)c1ccc(NS(=O)(=O)c2ccc3c(c2)OCCO3)cc1	93.9%
CCOC(=O)c1cc(CC)sc1NC(=O)c1ccc2c(c1)OCCO2	78.4%
Cc1cccc(Nc2nc(OCC#N)nc(N(C)C)n2)c1	99.8%
Cc1ccc(S(=O)(=O)N2CCN(CCO)CC2)cc1-c1nnc2c3ccccc3c(C)nn12	110%
Cc1ccnc(NS(=O)(=O)c2ccc(NC(=O)Cc3ccccc3)cc2)n1	93.4%
Cc1ccc(C2=NN(C(=O)COc3ncnc4ccccc34)C(c3ccco3)C2)cc1 (stereo unspecified)	103%
O=C1CN2C(=Nc3ccc(Cl)cc3C2c2ccccc2)CN1 (stereo unspecified)	90.6%
O=C1CC(Sc2nnc(-c3ccccc3)o2)C(=O)N1c1ccccc1 (stereo unspecified)	93.9%
CN(CCO)c1nc(N)c2c(N)nc3c(c2c1C#N)CC(=O)N3Cc1cccs1	101%
Clc1cccc(Nc2ncnc3c2cnn3-c2ccccc2)c1	84%
Cc1ccc2nc(NC(=O)CCn3c(=O)sc4ccccc43)sc2c1	75.8%
CCOc1ccc2nc(NC(=O)Cc3cccs3)sc2c1	96.1%
COc1cc(NC2c3ncccc3C(=O)N2Cc2ccco2)cc(OC)c1OC (stereo unspecified)	94.1%
Cc1ccc(-n2nc3c(=O)n(CCCC(=O)NCC(C)c4ccccc4)nc(C)c3c2C)cc1 (stereo unspecified)	75.8% [at 25 µM]
CC(C(=O)N=Nc1c(O)[nH]c2ccccc12)n1cnc2ccccc2c1=O (stereo unspecified)	70.9%
CCOC(=O)Cc1nnc(Nc2ccc(C)cc2)c2ccccc12	84.4%
COC(=O)c1c(NC(NC(=O)C(C)(C)C)C(Cl)(Cl)Cl)sc2c1CCC2 (stereo unspecified)	84.3%
Cc1ccc(OCc2ccc(Br)cc2)c([N+](=O)[O-])n1	104%
COc1ccc(CNC(=O)CCCn2nc(C)c3c(C)n(-c4ccc(C)cc4)nc3c2=O)cc1	93.4%
O=C(CSc1nc2nc3c(cc2c(=O)n1-c1ccccc1)CCCC3)Nc1cccc2ccccc12	85%
Nc1c2c(nc3sc4c(c13)CCCC4)-c1ccccc1CC2	77.7%
Cc1noc(C)c1C(=O)OC(C)C(=O)Nc1ccc(S(=O)(=O)NC(C)C)cc1 (stereo unspecified)	86.2%

SMILES	viability
CCCCc1cc(=O)oc2c3c(cc(OCC(=O)N4CCC[C@H]4C(=O)O)c12)OC(C)(C)CC3	106%
Cc1cc(C)c2c(n1)sc1c(N3CCCCC3)ncnc12	118%
COc1ccc(Cl)cc1NS(=O)(=O)c1c(C)[nH]c(C)c1C(=O)N1CCCCC1	93.7%
COc1ccc(N(CC(=O)NC2CCCC2)C(=O)c2ccc(C)s2)c(OC)c1	81.1%
CCCc1c(C(=O)Nc2ccc(C(F)(F)F)cc2)cnn1-c1ccccc1	90.4%
Cc1cc(C)c(C)c(C(=O)CSc2nnc(-c3ccc4[nH]c(C)c(C)c4c3)o2)c1C	75.9%
Cc1c(NC(=O)CN2C(=O)c3ccccc3C2=O)c(=O)n(-c2ccccc2)n1C	104%
C/C(N)=C(/C#N)C(=O)COC(=O)CNS(=O)(=O)c1ccc2ccccc2c1	112%
COc1ccc(S(=O)(=O)NCc2ccco2)cc1-c1nnc2c3ccccc3c(C)nn12	71%
O=c1cc(-c2ccc(O)c(O)c2)oc2c(C3O[C@H](CO)[C@@H](O)[C@H](O)[C@H]3O)c(O)cc(O)c12 (stereo partly specified)	109%
COc1ccc(OC)c(-c2nc3c(C)n[nH]c(=O)c3[nH]2)c1	75.5%
COc1ccc2c(CC(=O)Nc3ccc(OC)c(NS(=O)(=O)c4ccc(F)cc4)c3)coc2c1	72.2%
COc1ccc(C(C)=O)cc1COc1ncnc2ccccc12	95.6%
Cc1ccc(-c2n[nH]c(=S)n2/N=C/c2ccncc2)cc1	103%
COCCNC(=O)c1cc2c(s1)-c1ccc(Cl)cc1SC2	94%
Clc1ccc(Nc2ccc3ccccc3n2)cc1	74.3%
Cc1cc2cc(C)c(NCCNC(=O)c3ccccc3F)nc2cc1C	89.4%
O=C(NC1=NCCS1)c1ccc(-c2ccc(Cl)cc2)o1	86.3%
CCOC(=O)N1CCN(C(=O)CSc2nnc(-c3ccc(C)c(C)c3)o2)CC1	80.2%
O/N=C/c1ccccc1OCc1ccc(Cl)cc1	75.7%
O=C(O)c1nn(CCOc2c(Cl)cccc2Cl)c(=O)c2ccccc12	103%
O=C(Nc1ccc(Cl)cc1Cl)C1=Cc2ccccc2OC1	77.9%

SMILES	viability
COc1ccc(C(=O)Nc2cccc3c2CCCC3)c(OC)c1	82.8%
O=C(O)c1ccc(N/N=C/c2cc(Br)cs2)cc1	70.8%
CCOc1ccc(NC(=O)c2csc3c2CCCC3)cc1	94.3%
CCOc1cccc(C(=O)Nc2ccc(NC(=O)c3ccccc3)c(C)c2)c1	93.5%
COc1ccc(CCNC(=O)c2ccc(N(C)S(=O)(=O)c3ccc(C)cc3)cc2)cc1	80.8%
COc1ccc2[nH]cc(C(=O)CN3CCN(C4CCCCC4)CC3)c2c1	97.3%
CC1(C)Cc2cccc(C(=O)Nc3ccc(F)cc3F)c2O1	102%
O=C1c2ccccc2C(=O)N1CC1c2ccccc2CCN1C(=O)C1CCCCC1 (stereo unspecified)	97.2%
O=c1c2ccccc2nc(/C=C/c2ccc(Br)cc2)n1CCCO	79.9%
CC(=O)N1CCN(C2=NC(=O)/C(=C/c3ccc(OS(=O)(=O)c4ccccc4)cc3)S2)CC1	70.4%
CCn1nc(NC(=O)c2ccccc2)c2cc3cccc(C)c3nc21	91.7%
N#Cc1c(-c2c(Cl)cccc2Cl)noc1/C=C/Nc1ccc(C(=O)O)cc1	84.7%
Cc1csc2c(=O)sc(NC(=O)c3ccc(F)cc3)nc12	83.2%
Cc1[nH]c2ccccc2c1/C=N/Nc1ccc([N+](=O)[O-])cc1	71.8%
Cc1ccc(-c2nc(-c3cccnc3)no2)c(C)c1	74.2%
COc1ccc2nc(/C=N/NC(=O)[C@H](C)NC(=O)OC(C)(C)C)ccc2c1	73.2%
CC(=O)Nc1cccc(-c2csc(Nc3cccc(C)n3)n2)c1	75%
CCOC(=O)c1cccc(NC(=O)Nc2cc(OC)ccc2OC)c1	108%
N=C1SCC(=O)N1c1nc(-c2ccccc2)cs1	70%
CS(=O)(=O)c1ccccc1C(=O)Nc1ccc(-c2nc3ccccc3o2)cc1	77%
CSc1nnc(-c2ccc(Cl)cc2Cl)o1	94.3%
CCOc1ccc2nc3c(cc2c1)CN(CCCO)C(=NCCOC)S3	83.7%

SMILES	viability
O=[N+]([O-])c1ccc2c(c1)nnn2-c1ccccc1	106%
CCN(CC)c1nc(Nc2ccc(Cl)cc2)nc(OCC#N)n1	83.7%
Cn1c(=NC(=O)C2CC2)sc2cc(F)cc(F)c21	81%
COC(=O)c1ccc2[nH]ccc2c1	109%
CC1CCCN(C(=O)CCNS(=O)(=O)c2ccc(Br)cc2)C1 (stereo unspecified)	74.2%
c1coc(-c2nn3c(Cn4nnc5ccccc54)nnc3s2)c1	92.8%
c1ccc(-c2nn3c(Cn4nnc5ccccc54)nnc3s2)cc1	82.3%
CCOC(=O)Cc1c(C)c2ccc(N(CC)CC)cc2oc1=O	92.8%
Cc1c(Cc2ccccc2)c(=O)oc2cc(O)cc(O)c12	75.1%
CNc1oc(/C=C/c2cccc(OC)c2)nc1C#N	105%
N#Cc1c(N2CCOCC2)nsc1-c1ccc(C(F)(F)F)cc1	89.6%
Cc1ccc(-c2nc3cc(N)ccc3o2)cc1Br	88.8%
COC(=O)c1sccc1NC(=O)c1ccccc1F	98.8%
O=C(NCCN1CCN(C(=O)C(c2ccccc2)c2ccccc2)CC1)C(=O)Nc1ccccc1	94.3%
COc1cc(N)c(Cl)cc1NC(=O)c1ccccc1	98.5%
Cc1nn2c(N)c(C#N)cnc2c1-c1ccccc1	76.8%
Cc1ccc(Nc2nc(N)c([N+](=O)[O-])c(N3CCOCC3)n2)cc1C	86.4%
C[C@@H]1CN(C(=O)c2nc3ccc(Cl)cn3c2CN2CCc3sccc3C2)C[C@H](C)O1	80.6%
CN(CC(=O)NCc1ccc(F)cc1)S(=O)(=O)c1cccc2nsnc12	77.8%
CCN(c1ccccc1)S(=O)(=O)c1ccc(Cl)c(NC(=O)c2ccc(=O)[nH]n2)c1	81.7%
CSc1ncc(Cl)c(C(=O)Nc2ccccc2Br)n1	84%
C/C(N)=C(/C#N)C(=O)COC(=O)c1ccncc1	92.3%

SMILES	viability
C=CCC1(C#N)C(=S)NC(C)=C(C(=O)OCC)C1c1ccccc1 (stereo unspecified)	73.7%
CNC(=S)N/N=C(\C)c1ccc(-n2ccnc2)cc1	71.6%
Cc1ccc(-n2c(-c3cccnc3)n[nH]c2=S)c(C)c1	103%
COc1cc(-c2nc3c(c(C)nn3-c3ccccc3)c3cc(OC)c(OC)cc23)ccc1O	83.3%
COc1ccc(/C=C/C(=O)NCc2nc3ccccc3[nH]2)cc1OC	71.4%
CC(C(=O)NCCc1ccc(Cl)cc1)n1c(=O)c2cccn2c2cccnc21 (stereo unspecified)	101%
O=[N+]([O-])c1ccc(N/N=C/c2cccnc2)cc1	95.9%
COc1ccc(C2Nc3cc(OC)ccc3-n3cccc32)cc1 (stereo unspecified)	82.6%
COc1ccc(-c2cc(C(=O)Nc3nc4c(C)cccc4s3)c3ccccc3n2)cc1OC	75.3%
CCCNC(=O)N1CCN(c2nc(C(C)C)c3c(c2C#N)CC(C)(C)OC3)CC1	97.5%
Cc1cccc2nc(COc3ccc(Cl)c4cccnc34)cn12	73%
CC(C)(C)N1C(=O)[C@H]2[C@@H](c3ccc(Br)cc3)N3C(=O)N(c4cccc(Cl)c4)C(=O)[C@@]3(Cc3ccccc3)[C@H]2C1=O	79.2%
O=C1[C@H]2[C@@H](c3ccc(F)cc3)N3C(=O)N(c4ccc(Br)cc4)C(=O)[C@@]3(Cc3ccc(Cl)cc3)[C@H]2C(=O)N1C1CCCCC1	93.4%
O=C1[C@H]2[C@@H](c3ccc(Cl)cc3)N3C(=O)N(c4cccc(Br)c4)C(=O)[C@@]3(Cc3ccc(Cl)cc3)[C@H]2C(=O)N1C1CCCCC1	73.5% [at 12.5 µM]
COc1ccc2oc(-c3ccco3)cc(=O)c2c1	75.1%
O=c1c2ccccc2oc2ccc(-c3ccc4[nH]ccc4c3)cc12	84.9%
O=C1C2CCCN2c2ccc(S(=O)(=O)N3CCOCC3)cc2N1Cc1ccccc1F (stereo unspecified)	92.7%
O=C(c1ccc(F)cc1)N1CCN2C(=O)c3ccccc3C12c1ccccc1 (stereo unspecified)	91.1%

Source: PubChem BioAssay AID2410 (Southern Research Specialized Biocontainment Screening …, 2010)
